Assay outcomes from PubChem.
D2 ag-1 = D2 dopamine receptor (human) agonism | P14416 | HEK293 T-REx D2 cells, calcium flux agonist mode | activation, % at 2 µM | 0.53% of 340,000 active;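 active means activation over 3 SD above normal in the single-dose calcium agonist read, cut at about 30% in these data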
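Tetracycline-induced HEK293 T-REx cells with force-coupled D2 receptor, plated overnight at 30 C, loaded with no-wash calcium dye. After a 10 s baseline, compound was pin-added and calcium flux read kinetically for 180 s; calcium rises flagged agonists.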
D2 PAM-1 = human D2 receptor positive allosteric modulation; DiscoveRx D2 beta-arrestin cells, luminescence, 90 min; 100% = 57 uM dopamine signal; potentiation, % (no concentration beside the values); 0.23% of 360,000 active; AID 624464; in the data active means potentiation above about 50%; inconclusive means mostly about 30% to 49%
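D2 cells co-treated with compound plus 50 nM dopamine (EC20) for 90 min at 37 deg C to detect potentiation. Beta-arrestin recruitment was read as enzyme-fragment luminescence after 1 h at ambient temperature. Full response was set by 57 uM dopamine.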
D2 ag-2 = human D2 receptor agonism in beta-arrestin assay; P14416; AID 624465; DiscoveRx PathHunter D2 beta-arrestin, luminescence, 90 min; 100% = 57 uM dopamine signal; 0.084% of 360,000 active; activation, % (no concentration beside the values); in the data active means activation above about 40%; inconclusive means between about 15% and that limit
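DiscoveRx PathHunter D2 beta-arrestin cells (2,100/well) attached overnight, then compound-stimulated 90 min at 37 C in HBSS/10 mM HEPES/0.1% Tween-20 buffer; beta-galactosidase complementation read by luminescence after 1 h at ambient temperature. Dopamine 57 uM final (EC100) as control.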
D2 antag = D2 dopamine receptor (human) antagonism; HEK293 TREx D2 cells, calcium flux, dopamine EC80; inhibition, % at 10 µM; 2% of 340,000 active; AID 485344; in the data active means inhibition above about 30%; inactive means below that, where a call was filed
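Tetracycline-induced HEK293 TREx cells expressing D2 receptor forced-coupled to calcium signalling, loaded with no-wash calcium dye. Compounds added and calcium flux read 180 s, then dopamine added at EC80 and read a further 180 s.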
D2 PAM-2 = D2 dopamine receptor (human) potentiation; P14416; HEK293 T-REx D2, calcium flux, EC20 dopamine potentiation; potentiation, % at 10 µM; 0.34% of 340,000 active; AID 485347;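 active means potentiation over 3 SD above the plate norm, cut at about 30% in these data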
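Primary screen. Calcium kinetics in induced HEK293 T-REx D2 cells: compound pre-addition 180 s, EC20 dopamine, 180 s more.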
D3 ag = activates human D3 dopamine receptor beta-arrestin recruitment; shares compounds with D2 ag-1; DiscoveRx D3 beta-arrestin cells, luminescence, 90 min; Potency, µM (top dose mostly 76.9 µM), most hits filed as activators; 4% of 2,300 active; AID 720506; further: nearly all actives have a fitted effect of over 70% in size
Target sequence (P35462 whole entry, looked up): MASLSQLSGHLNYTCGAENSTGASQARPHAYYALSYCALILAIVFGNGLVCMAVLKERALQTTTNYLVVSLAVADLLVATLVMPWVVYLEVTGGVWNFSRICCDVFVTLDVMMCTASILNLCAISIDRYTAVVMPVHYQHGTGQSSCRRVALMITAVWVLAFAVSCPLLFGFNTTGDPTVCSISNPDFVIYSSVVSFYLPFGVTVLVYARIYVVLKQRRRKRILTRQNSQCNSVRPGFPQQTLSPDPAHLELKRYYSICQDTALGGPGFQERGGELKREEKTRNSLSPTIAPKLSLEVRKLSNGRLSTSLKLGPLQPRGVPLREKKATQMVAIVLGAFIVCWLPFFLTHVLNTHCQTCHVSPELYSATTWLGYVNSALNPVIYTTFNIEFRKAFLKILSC
D2 ag-3 = activates human D2 dopamine receptor in D3 counterscreen; shares compounds with D2 ag-1; DiscoveRx PathHunter D2 beta-arrestin, luminescence, 90 min; response scale: percent relative to full dopamine signal; Potency, µM (titrated, usually from 76.9 µM), actives largely listed as activators; 5.9% of 2,300 active; AID 720507; further: nearly all actives have a fitted effect of over 70% in size
Of the large screens only hits and unclear results are named; the others gave an inactive call (follow-up assays come after a bar, where shown). Compounds with a hit are over-represented: about 2.4% of the library has one in this group of screens. Unless noted, the call rests on the fitted dose curve; in most records, active means well fitted activation curve with a large enough effect; inconclusive means small, poorly fitted or top-dose-only effect; inactive means flat fitted curve, though single readings scatter.

CCCCOc1ccc(-c2nnn(CC(=O)c3c[nH]c4ccccc34)n2)cc1	D2 ag-1 56.0 | D3 ag inactive | D2 ag-3 inactive
Cc1cc(-c2n[nH]c(=S)n2/N=C/c2sccc2C)n[nH]1	D2 ag-1 65.9 | D3 ag inactive | D2 ag-3 inactive
CCCCn1c(N)c(N(CC)C(=O)c2cccc(OCc3ccccc3)c2)c(=O)[nH]c1=O	none | D3 ag inactive | D2 ag-3 inactive
N#Cc1nc(COc2ccccc2Cl)oc1NCc1ccc(F)cc1	none
Cc1ccc(NC(=O)Cc2ccc(-n3c(C)nc4cccnc43)cc2)cc1C	none (no result: D2 PAM-1, D2 ag-2, D2 antag)
CN(C)CC(C)(C)CNc1ccc(S(=O)(=O)N2CCCC2)cn1	none (no result: D2 ag-1, D2 antag, D2 PAM-2)
Cc1ccc(OCCN2CCOCC2)cc1C	none
CCCN(CC(=O)Nc1ccccc1C)C(=O)c1ccc(S(=O)(=O)N2CCCCC2)cc1	none
O=C(CN1CCN(c2ccccc2)CC1)c1ccc2cc[nH]c2c1	D2 ag-1 84, D2 antag 90 | D3 ag inactive | D2 ag-3 inactive
COc1ccc(CN2CCN(c3ccccn3)CC2)c(OC)c1	D2 ag-1 84.3, D2 ag-2 inconclusive, D2 antag 82.9 | D3 ag inactive | D2 ag-3 inconclusive
CCOC(=O)N1CCN(CC(=O)Nc2c(C(=O)OC)[nH]c3cc(C)ccc23)CC1	none (no result: D2 ag-1, D2 antag) | D3 ag inconclusive | D2 ag-3 inactive
COc1cccc(CC(=O)OCc2csc(CC(=O)Nc3ccccc3C)n2)c1	none | D3 ag inactive | D2 ag-3 inactive
CCOC(=O)N1CCN(CCCc2ccccc2)CC1	D2 antag 34 | D3 ag inactive | D2 ag-3 inactive
O=[N+]([O-])c1cc(Br)c2nsnc2c1N1CCOCC1	none | D3 ag inactive | D2 ag-3 inactive
COCC(C)n1c(COc2ccccc2F)nnc1SCC(=O)c1c(N)n(C)c(=O)n(C)c1=O (stereo not given)	none
COc1ccccc1/C=N/NC(=O)c1ccc(NC(=O)c2ccccc2Br)cc1	D2 ag-1 62.9 | D3 ag inactive | D2 ag-3 inactive
CCOCCCNc1nc2c(C)cccn2c(=O)c1/C=C1\SC(=S)N(CC(C)C)C1=O	none
Cc1cc(OCC(=O)Nc2ncn[nH]2)ccc1Cl	none | D3 ag inactive | D2 ag-3 inactive
COc1cc(O)c(C(CCN2CCN(c3ccccc3)CC2)c2ccc3c(c2)OCO3)c(OC)c1 (stereo not given)	D2 antag 75.2 | D3 ag inactive | D2 ag-3 inactive
CCOC(=O)c1c(N)n(-c2ccc(N)cc2)c2nc3ccccc3nc12	D2 ag-1 44 | D3 ag inactive | D2 ag-3 inactive
CCC(C)C(=O)N1CCc2cc(-c3csc(N)n3)ccc21 (stereo not given)	none | D3 ag inactive | D2 ag-3 inactive
CC(O)CNCCOc1ccccc1-c1ccccc1 (stereo not given)	D2 ag-1 58, D2 antag 58 | D3 ag inactive | D2 ag-3 inactive
COc1ccc(OC)c(NC(=O)CN2c3cccc4cccc(c34)S2(=O)=O)c1	none (no result: D2 ag-1, D2 antag, D2 PAM-2)
Cc1ccccc1C(=O)Nc1nnc(SCc2cc(=O)c3c(C)ccc(C)c3[nH]2)s1	none (no result: D2 PAM-1, D2 ag-2, D2 antag)
COc1cccc(NC(=O)CN(C)C(=O)Cc2ccc3c(c2)OCCO3)c1	none | D3 ag inactive | D2 ag-3 inactive
COc1cc(CN2CCCCCC2)cc(OC)c1	none
Cc1c(CCC(=O)NCCc2ccccc2F)c(=O)oc2cc(O)ccc12	none (no result: D2 PAM-1, D2 ag-2, D2 antag)
O=[N+]([O-])c1ccc(CN2CCN(c3ccccc3)CC2)o1	none | D3 ag inactive | D2 ag-3 inactive
CCC(C)NC(=O)C1CCN(CCCc2ccccc2)CC1 (stereo not given)	D2 ag-1 50.8 | D3 ag inactive | D2 ag-3 inactive
COc1ccc(C(=O)N2CCN(CCCc3ccccc3)CC2)cc1OC	D2 ag-1 40 | D3 ag inconclusive | D2 ag-3 inactive
Cc1cc(=O)n2nc(N3CCC(C(=O)N4CCN(c5ccccc5)CC4)CC3)sc2n1	none | D3 ag inconclusive | D2 ag-3 inactive
COc1ccccc1N1CCN(CC(=O)Nc2nc(C)c(C(=O)N(C)C)s2)CC1	none | D3 ag inactive | D2 ag-3 inactive
Cc1ccc(N2CC(NC(=O)Cc3cccs3)CC2=O)cc1C (stereo not given)	none (no result: D2 PAM-1, D2 ag-2, D2 antag)
COc1ccc(/C=c2\s/c(=C/C(=O)c3ccc(C)cc3)[nH]c2=O)cc1OC	none | D3 ag inactive | D2 ag-3 inactive
O=C(NCc1cccnc1)C(=O)NCC(c1ccco1)N1CCN(c2ccccc2F)CC1 (stereo not given)	D2 ag-1 62.6, D2 ag-2 41.4 | D3 ag inactive | D2 ag-3 inconclusive
Cc1ccc(NC(=O)c2c(NC(=O)c3ccccc3Cl)sc3c2CCC3)cc1	none (no result: D2 PAM-1, D2 ag-2, D2 antag)
Cn1ccnc1SCC(=O)Nc1ccc([N+](=O)[O-])cn1	none
Cc1ccc(NNC(=O)c2cc(C)on2)c(C)c1	none
CCOc1ccc(Br)cc1S(=O)(=O)NC1CC(C)(C)NC(C)(C)C1	none | D3 ag inactive | D2 ag-3 inactive
COc1ccccc1N1CCN(CCCCN2C(=O)C3CCCN3C2=O)CC1 (stereo not given)	none (no result: D2 ag-1, D2 antag, D2 PAM-2)
O=[N+]([O-])c1cccnc1N1CCN(Cc2ccc3c(c2)OCO3)CC1	D2 ag-1 89, D2 ag-2 44, D2 antag 92 | D3 ag inactive | D2 ag-3 inconclusive
CC1CCN(S(=O)(=O)c2ccc3c(c2)N(CC(=O)NCC(C)c2ccccc2)C(=O)CO3)CC1 (stereo not given)	none (no result: D2 PAM-1, D2 ag-2, D2 antag)
CC(=O)c1ccc2noc(-c3ccc(Cl)cc3)c2c1	D2 PAM-1 inconclusive, D2 ag-2 inconclusive
O=c1c2nncn2ccn1-c1ccc(F)c(F)c1	none (no result: D2 PAM-1, D2 ag-2, D2 antag)
O=C1CCN(CCCc2ccccc2)CCN1[C@H](CO)c1ccccc1	none | D3 ag inconclusive | D2 ag-3 inactive
Cc1ccc2[nH]c3c(c2c1)CN(C(=O)CN1CCN(c2ccccn2)CC1)CC3	D2 ag-1 31 | D3 ag inactive | D2 ag-3 inactive
